High-throughput results as filed in PubChem.
Shown are actives, neighbours in structure and some others; about 1% of the full set was active somewhere.
TrxR1 inh-1 – rat TrxR1 inhibition; recombinant rTrxR1, NADPH fluorescence consumption, selenite substrate; Potency, µM (titrated, usually from 114 µM), most hits filed as inhibitors; O89049; 390,000 compounds, 1% hits; note: nearly all actives have a fitted effect of over 65% in size
Target sequence (O89049 whole entry, looked up): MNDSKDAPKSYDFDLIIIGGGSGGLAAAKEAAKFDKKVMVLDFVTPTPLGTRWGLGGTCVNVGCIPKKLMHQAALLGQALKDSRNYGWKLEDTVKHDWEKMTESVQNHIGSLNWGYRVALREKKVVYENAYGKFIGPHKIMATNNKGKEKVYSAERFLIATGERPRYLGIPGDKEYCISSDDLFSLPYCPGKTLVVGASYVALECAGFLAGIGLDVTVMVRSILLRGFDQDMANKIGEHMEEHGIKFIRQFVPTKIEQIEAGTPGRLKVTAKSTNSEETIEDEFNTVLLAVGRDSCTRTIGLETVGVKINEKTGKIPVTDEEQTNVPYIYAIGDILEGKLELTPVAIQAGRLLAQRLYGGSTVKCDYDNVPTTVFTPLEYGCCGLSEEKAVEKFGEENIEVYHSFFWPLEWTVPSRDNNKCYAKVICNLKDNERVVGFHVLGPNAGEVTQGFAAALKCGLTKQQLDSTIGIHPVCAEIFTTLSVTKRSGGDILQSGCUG
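Rat TrxR1 (90 nM in the dispensed reagent) was pre-reduced with 400 uM NADPH for 5 min at room temperature, then incubated with compound for 15 min. After 400 uM selenite was added, NADPH fluorescence (Ex 340/Em 450 nm) was followed for 8 min.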
RGS4 inhibitor – blocks human RGS4-accelerated GTP hydrolysis | 390,000 compounds, 0.039% hits | Potency, µM (highest dose often 114 µM), hits mostly inhibitors | P49798 | Transcreener GDP fluorescence polarization, RGS4-accelerated GTP hydrolysis; note: nearly all actives have a fitted effect of over 75% in size
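MLSMR compounds (23 nl, pin-transferred) preincubated 10 min at room temperature with a 500nM (2x) first reagent, then RGS4 at 900nM (2x) plus Transcreener GDP mix added; fluorescence polarization (620/688 nm) read before and after 90 min at 30 °C.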
USP2a inh – USP2a (human) protease inhibition; O75604; USP2 core, Ub-CHOP2 coupled fluorogenic reporter, 485/531; Potency, µM (titrated, usually from 38.3 µM), usual class: inhibitors; 330,000 compounds, 0.01% hits; AID 463254
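USP2 core (10nM final) preincubated 30min RT with compound in 20mM Tris-HCl pH 8.0, 2mM CaCl2, 2mM beta-mercaptoethanol, 0.05% CHAPS; 25nM Ub-CHOP2 plus 25nM reporter substrate added, fluorescence (Ex485/Em531) read after 60min.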
GALK inhibitor – blocks human galactokinase activity; Potency, µM (titrated, usually from 57.5 µM), most hits filed as inhibitors; Purified GALK, Kinase-Glo residual ATP luminescence; P51570; 270,000 compounds, 0.007% hits
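GALK at 5 nM final was combined with compound, 35 uM ATP and 100 uM galactose in HEPES pH8.0 with MgCl2 and DTT. The reaction ran one hour at room temperature before luminescent ATP detection.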
Eya2 inh – inhibitors of human Eya2 phosphatase activity | recombinant Eya2, OMFP fluorescence dephosphorylation (OMFP is methylfluorescein phosphate) | O00167 | 330,000 compounds, 0.006% hits | AID 488837 | Potency, µM (titrated, usually from 76.9 µM), actives largely listed as inhibitors
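Eya2 (0.2 uM) preincubated 10 min at ambient with compound, then OMFP substrate added at 50 uM; 10 min reaction in 50 mM HEPES pH 7.5, 50 mM NaCl, 5 uM MgCl2, 0.05% BSA, 1 mM DTT. Fluorescence read at Ex 485/Em 525 nm.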
TrxR1 substrate – is turned over as a substrate by rat TrxR1 | O89049 | purified TrxR1 substrate turnover, NADPH consumption readout | Potency, µM (highest dose often 114 µM) | 390,000 compounds, 0.01% hits | AID 588456; note: nearly all actives have a fitted effect of over 50% in size
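Rat TrxR1, dispensed at 90 nM, was prereduced with 400 uM NADPH (final) for 5 min at ~22 deg C, then incubated with compound 15 min before 400 uM selenite. A first-read NADPH fluorescence drop versus no-compound background flagged substrates.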
TRb SRC2 Alpha – disrupts human TRb binding to SRC2 peptide in AlphaScreen; AlphaScreen TRb LBD-SRC2 peptide binding, luminescence; AID 2444; 30 compounds, 50% hits; Potency, µM; shares compounds with TrxR1 inh-1; calls by dose curve
HepG2 tox – reduces HepG2 viability in TRb-SRC2 counter-screen; shares compounds with TrxR1 inh-1; 40 compounds, 50% hits; Potency, µM; HepG2 viability, ATP luminescence (CellTiter-Glo), 72 h; calls by dose curve
AR SRC2 FP – selectivity of TRb-SRC2 inhibitors: human androgen receptor-SRC2 inhibition; shares compounds with TrxR1 inh-1; AR-LBD Tx-SRC2-3 fluorescence polarization, 3 h; calls only; 25 tested, under 10 active; AID 2448; call rule not given here
PPARg DRIP2 FP – PPARg-DRIP2 (human) interaction inhibition, selectivity. shares compounds with TrxR1 inh-1. PPARg LBD / Texas Red DRIP-2 peptide, fluorescence polarization, 3 h. Potency, µM. 25 tested, under 10 active. AID 2449; calls by dose curve
VDR-SRC2 FP sel – selectivity of TRb-SRC2 inhibitors: human vitamin D receptor-SRC2 inhibition | Potency, µM | 25 tested, under 10 active | VDR LBD/SRC2-3 peptide, fluorescence polarization, 3 h | shares compounds with TrxR1 inh-1 | AID 2455; calls by dose curve
GR counterassay – inhibits human glutathione reductase in TrxR1 counterassay | activity change, negative = inhibition, % at 57.1 µM | AID 652020 | purified GR, DTNB reduction absorbance 405 nm kinetic | shares compounds with TrxR1 inh-1 | 55 tested, under 10 active
TrxR1 inh-2 – rat TrxR1 inhibition, primary screen retest; shares compounds with TrxR1 inh-1; recombinant TrxR1, NADPH fluorescence consumption, selenite substrate; Potency, µM, usual class: inhibitors; 55 compounds, 50% hits
TrxR1 insulin – TrxR1 inhibition in insulin mechanism assay; shares compounds with TrxR1 inh-1; TrxR1 Trx-coupled insulin reduction, NADPH absorbance 340 nm; Potency, µM; 55 compounds, 20% hits;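 active = compounds with a measured potency under 100 micromolar; inconclusive = filed, but no rule given; inactive = potency at or above that, or unmeasurable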
TrxR1 inh-3 – blocks rat TrxR1 reduction of DTNB; shares compounds with TrxR1 inh-1; 55 compounds, 90% hits; AID 652256; purified TrxR1, DTNB reduction, A412; Potency, µM;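 active = a half-inhibiting concentration could be measured and was below 100 µM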
Hits are given with their value; . = inactive; ? = inconclusive; / = no result shown; [ ] = another dose, or the depositor's remark. Unless noted, calls come from the whole dose curve; as a rule, active = well fitted curve in the direction sought with a large enough effect; inconclusive = small, poorly fitted or top-dose-only effect, or another doubt; inactive = no such curve, though single readings can be large; an effect the other way counts as inactive or inconclusive.

SMILES	TrxR1 inh-1	RGS4 inhibitor	USP2a inh	GALK inhibitor	Eya2 inh	TrxR1 substrate	GR counterassay	TrxR1 inh-2	TrxR1 insulin	TrxR1 inh-3	others
CN(C)c1ccc(/C=C/c2ccnc3ccc(O)cc23)cc1	.	/	/	/	/	.	/	/	/	/
Cc1ccc(SCC(=O)Nc2cccc(C)c2)cc1	.	.	.	.	.	.	/	/	/	/
CCOc1cccc(C(=O)NC(=S)Nc2ccccc2)c1	31.6µM	.	.	.	.	.	.	6.7	.	74µM
COc1ccc(N(C(=O)c2ccncc2)S(=O)(=O)c2cccc([N+](=O)[O-])c2)cc1	50.1µM	.	.	.	.	.	.	9.47	.	9.23µM
N#C/C(=N/Nc1ccc(OC(F)(F)F)cc1)C(N)=S	.	.	.	.	.	.	/	/	/	/
CCC(=O)Nc1cccc(NC(=S)NC(=O)c2cccc(C)c2)c1	11.2µM	.	.	.	.	.	.	5.97	.	1.34µM
Oc1cc2c(cc1CN1CCN(c3ncccn3)CC1)OCO2	25.1µM	.	.	.	.	.	.	?	.	.
COc1cc(C(c2nnnn2C2CCCC2)N2CCc3ccccc3C2)ccc1O (stereo not drawn)	2µM	.[11.4 µM]	.	.	.	.	.	2.12	.	0.71µM
COc1ccccc1CN(C)C(=O)c1cccc(S(=O)(=O)N2CCCC2)c1	.	.	.	/	.	.	/	/	/	/
O=C(COC(=O)c1ccccc1Oc1ccccc1)Nc1ccc(Br)cc1	.	/	/	/	/	.	/	/	/	/
Cn1cccc1-c1nc2ccc(NC(=O)c3cccs3)cc2[nH]1	.	.	.	.	.	.	/	/	/	/
O=C(COC(=O)c1cc([N+](=O)[O-])ccc1Cl)NC1C2CC3CC(C2)CC1C3 (stereo not drawn)	/	/	/	/	/	/	/	/	/	/	TRb SRC2 Alpha=.;HepG2 tox=.;AR SRC2 FP=.;PPARg DRIP2 FP=.;VDR-SRC2 FP sel=.
C[S+](=O)([O-])c1ccc(C(=O)OCC(=O)NC2C3CC4CC(C3)CC2C4)cc1 (stereo not drawn)	/	/	/	/	/	/	/	/	/	/	TRb SRC2 Alpha=.;HepG2 tox=.;AR SRC2 FP=.;PPARg DRIP2 FP=.;VDR-SRC2 FP sel=.
Cc1cc(O)cc2c1O[C@](C)(CCC(=O)O)CC2	.	/	/	/	/	.	/	/	/	/
CCCOc1cccc(C(=O)NC(=S)Nc2ccc(N3CCN(C)CC3)cc2)c1	79.4µM	.	.	.	.	.	.	5.32	.	.
COc1cccc(-c2ccc3ncnc(NCc4cccc(F)c4)c3c2)c1	/	/	.	/	.	/	/	/	/	/
CCOc1cc(CNc2ccc(N3CCCC3)cc2)cc(Cl)c1OC	3.55µM	?	.	/	.	.	.	?	.	8µM
COc1cc(/C=c2\s/c(=C(/C#N)C(=O)N3CCCC3)n(-c3ccccc3)c2=O)ccc1O	.	.	.	.	.[15.4 µM]	.	/	/	/	/
COc1cccc(-n2nnnc2SCC(=O)Nc2ccccc2OC)c1	.	.	.	.	.	.	/	/	/	/
CN(C)/[N+]([O-])=N\Oc1cc(OC(=O)c2ccc(N)cc2)c([N+](=O)[O-])cc1[N+](=O)[O-]	.	/	/	/	/	.	/	/	/	/
O=C(COC(=O)c1cc([N+](=O)[O-])ccc1F)NC1C2CC3CC(C2)CC1C3 (stereo not drawn)	/	/	/	/	/	/	/	/	/	/	TRb SRC2 Alpha=.;HepG2 tox=.;AR SRC2 FP=.;PPARg DRIP2 FP=.;VDR-SRC2 FP sel=.
COc1ccc(C2C=C(c3ccccc3)Nc3nnnn32)cc1 (stereo not drawn)	.	.	.	.	.	.	/	/	/	/
CN(N=O)c1ccc(/C=C/c2ccccc2)cc1	.	/	/	/	/	.	/	/	/	/
CS(=O)(=O)c1ccc(C(=O)OCC(=O)N2CCCCC2)cc1[N+](=O)[O-]	/	/	/	/	/	/	/	/	/	/	HepG2 tox=20.8µM
